AmpC nodet inh – AmpC beta-lactamase inhibition, detergent-free assay; P00811; AmpC nitrocefin hydrolysis, absorbance 480 nm, no detergent; Potency, µM (highest dose often 28.7 µM); hit rate 1.8% among 71,000; AID 585
Target sequence (P00811 whole entry, looked up): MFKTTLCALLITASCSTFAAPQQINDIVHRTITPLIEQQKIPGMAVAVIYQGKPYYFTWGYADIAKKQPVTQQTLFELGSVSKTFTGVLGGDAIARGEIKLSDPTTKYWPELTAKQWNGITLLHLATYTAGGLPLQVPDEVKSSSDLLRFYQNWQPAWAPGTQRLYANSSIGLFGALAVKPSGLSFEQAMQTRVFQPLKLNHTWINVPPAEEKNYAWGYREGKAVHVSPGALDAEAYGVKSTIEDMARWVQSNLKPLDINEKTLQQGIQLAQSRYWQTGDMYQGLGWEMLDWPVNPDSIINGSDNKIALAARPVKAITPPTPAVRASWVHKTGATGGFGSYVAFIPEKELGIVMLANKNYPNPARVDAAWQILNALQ
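AmpC in 20 mM phosphate buffer pH 7.0 was preincubated 15 min at room temperature with compounds. Nitrocefin (800 uM stock) was then added and hydrolysis followed at 480 nm every 20 s for 4 min.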
Prx2 Sm inh – inhibitors of Schistosoma mansoni peroxiredoxin 2; S. mansoni Prx2 activity coupled to TGR/GSH (TGR is thioredoxin glutathione reductase), NADPH fluorescence loss, qHTS; Potency, µM; hit rate 0.07% among 65,000
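Enzyme mix: 100 uM NADPH, 25 nM TGR, 700 uM GSH, 50 nM Prx2 in 100 mM phosphate pH 7.4, 10 mM EDTA, 0.01% Tween-20. 15 min RT with compound; NADPH/GSH added, H2O2 starts reaction; NADPH fluorescence read 8 min.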
LT uptake inh – anthrax lethal toxin internalization inhibition | hit rate 0.67% among 70,000 | Potency, µM (highest dose often 40 µM), most hits filed as inhibitors | Cells, anthrax lethal toxin internalization, FRET ratio (460/530); also: nearly all actives have a fitted effect of over 50% in size
AmpC inh det – inhibitors of E. coli AmpC beta-lactamase with detergent; Potency, µM (titrated, usually from 28.7 µM); hit rate 0.09% among 71,000; P00811; purified AmpC, nitrocefin hydrolysis with detergent; active = well fitted curve in the direction sought with a large enough effect; inconclusive = small, poorly fitted or top-dose-only effect
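E. coli AmpC (5.3 nM) in 20 mM phosphate pH 7.0 with 0.01% Triton X-100, preincubated 15 min RT with compound; nitrocefin (2 uL of 800 uM stock) hydrolysis followed by 480 nm absorbance every 20 s over 4 min.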
Hits are given with their value; – = inactive; ? = inconclusive; · = not tested or not shown; ! = repeats disagree; [ ] = dose if it differs, or a comment. Rows were chosen to be rich in hits. Some 2.6% of all compounds tested hit in one or more screens of this group. Unless noted, calls follow the shape of the full dose curve.

SMILES | AmpC nodet inh | Prx2 Sm inh | LT uptake inh | AmpC inh det
Nc1nc(N)nc(CCCCc2nc(N)nc(N)n2)n1 | –[5.75 µM] | – | –[8 µM] | –[5.75 µM]
N#Cc1cccc(NC(=O)N2CC[C@@]3(CCCN(C(=O)c4ccco4)C3)C2)c1 | – | – | ? | –
O=C(c1ccccc1)[C@H](Nc1ccc2ccccc2c1)c1ccccc1 | –[5.75 µM] | – | –[8 µM] | –[5.75 µM]
COc1cccc(-c2cc(C(=O)NCc3ccc(Cl)cc3)no2)c1 | 13µM[single pt active] | · | – | –
CC(=O)C1=C(C)NC(SCC(=O)c2ccc(Cl)c(Cl)c2)=C(C#N)C1c1ccco1 (stereo unspecified) | – | · | ? | –
CCn1c2ccccc2c2nnc(SCCCn3c(=O)[nH]c4ccccc43)nc21 | – | · | 7.9µM | –
CC1=C(C(=O)Nc2ccccc2)C(c2ccco2)C(C#N)=C(SCC(=O)OC(C)C)N1 (stereo unspecified) | – | · | ? | –
COc1ccc(NC(=O)CC2Oc3ccccc3NC2=O)cc1 (stereo unspecified) | 4µM[single pt active] | – | – | –
CC1=C(C(=O)Nc2ccccc2)C(c2ccco2)C(C#N)=C(SCc2ccccc2)N1 (stereo unspecified) | 5µM | · | ? | –
CNc1nc(-c2cccnc2)nc2ccccc12 | – | – | – | –
Cc1c(C)c2cc(Cl)c(O)c(CN(C)C)c2oc1=O | – | · | – | –
CCOC(=O)N1CCc2c(sc(NC(=O)c3ccc(Cl)s3)c2C(N)=O)C1 | – | – | 5µM | –
CC[n+]1cc(-c2ccccc2)nc(N2CCOCC2)n1 | 16µM[single pt active] | – | – | –
CCOC(=O)C1CCN(C(=O)c2ccc(Cl)c(NC3=NC4CS(=O)(=O)CC4S3)c2)CC1 (stereo unspecified) | 4µM[single pt active] | – | – | –
Cl.Cl.Cl.Cl.Cl.Cl.N.N.N.N.NNNNN.NNNNN.O.O.[Ru].[Ru].[Ru] | 5µM | – | – | –
CCCNC(=O)CS(=O)Cc1nc(-c2ccccc2C)oc1C (stereo unspecified) | 4µM[single pt active] | – | ? | –
O=c1oc2c(O)c(O)cc3c(=O)oc4c(O)c(O)cc1c4c23 | 7.9µM | – | ? | ?
Oc1cccc(Nc2nc(NCC3CCCO3)c3ccccc3n2)c1 (stereo unspecified) | 10µM | – | – | –
CCN(CCCNC(=O)C1CCCN(S(=O)(=O)c2cnc[nH]2)C1)c1ccccc1 (stereo unspecified) | 4µM[single pt active] | – | – | –
COc1ccc(C2=NOC(C(=O)Nc3ccc(C)cc3)C2)cc1OC (stereo unspecified) | – | – | – | –
CCCc1c(-c2ccc(O)cc2)nn(-c2ccc(O)cc2)c1-c1ccc(O)cc1 | 7.9µM! | – | ? | –
COc1ccc(OC)c(CCNC(=O)CC2Oc3ccccc3NC2=O)c1 (stereo unspecified) | – | – | – | –
COc1ccccc1CN1CC[C@@]2(CCCN(S(C)(=O)=O)C2)C1 | – | – | – | –
Cc1cc(-n2c(SCC(=O)NCc3cccs3)nc3n[nH]c(C)c3c2=N)ccc1Cl | – | – | 10µM | –
NC(=O)COc1ccc(=O)n(-c2ccccc2)n1 | 4µM[single pt active] | – | – | –
SMILES | AmpC nodet inh | Prx2 Sm inh | LT uptake inh | AmpC inh det
CN(C)c1ccc(CNC(=O)[C@@]2(C)C=C[C@@H](Cc3ccccc3)N2C)cc1 | – | · | – | –
Cn1nc(OCC(N)=O)ccc1=O | – | – | – | –
CCc1ccc(C(=O)CSC2=C(C#N)C(c3ccco3)C(C(C)=O)=C(C)N2)cc1 (stereo unspecified) | 13µM | · | ? | –
CCn1c2ccccc2c2nnc(SCN3C(=O)c4ccccc4C3=O)nc21 | – | · | – | –
CC1(C)[C@@H]2CC[C@@]1(CS(=O)(=O)Nc1ccccc1)C(=O)C2 | –[5.75 µM] | – | ? | –[5.75 µM]
O=S(=O)(c1ccccc1)N1CCC2(CCCN(c3ccncc3)C2)CC1 | – | – | 1µM | –
Cc1nn(-c2nc3ccccc3s2)c(N)c1-c1ccccc1 | – | – | 13µM | –
CCOC(=O)c1ccc(NC(=O)C2CCN(S(=O)(=O)c3ccccc3)CC2)cc1 | – | – | 4µM | –
O=C(c1csnn1)N1CCC2(CCCN(Cc3ccccc3)C2)CC1 | – | – | – | –

Bioassay records deposited in PubChem BioAssay by National Center for Advancing Translational Sciences (NCATS).
